# PubChem BioAssay (Tox21)
# “And” between values parts separate entries of the source, which are not always exact repeats. Equal values may be shown once. Results filed as inconclusive are left out. Where a call stands in place of a potency, no number is given. The source made the active and inactive calls. The call rests on the fitted dose curve; in most records, active means well fitted cell-killing curve with a large enough effect in the repeat runs; inconclusive means weak or mixed curves; inactive means no such curve, though single readings can be large or run the other way.
# Test: qHTS assay for identifying genotoxic compounds that show differential cytotoxicity against isogenic chicken DT40 cell lines with known DNA damage response pathways - Rad54/Ku70 mutant cell line (AID 743015); further: nearly all actives have a fitted effect of over 60% in size
# Settings: DT40 Rad54/Ku70 mutant viability, CellTiter-Glo, 40 h; series mostly up to 66.8 µM
# Text: National Center for Advancing Translational Sciences [NCATS]
# NIH Chemical Genomics Center [NCGC]
# U.S. Environmental Protection Agency [EPA]
# National Institutes of Environmental Health Sciences [NIEHS]
# National Toxicology Program [NTP]
# U.S. Food and Drug Administration [FDA]
# DNA repair pathways play a critical role in cellular homeostasis by repairing DNA damage induced by endogenous processes and xenobiotics. Isogenic chicken DT40 cell lines deficient in different DNA repair pathways can be used to identify genotoxic compounds and aid in characterizing the nature of the DNA damage induced. Two DNA repair-deficient cell lines with disrupted genes, Rad54/Ku70 or Rev3, were used to screen the Tox21 10K compound library. Possible genotoxicity was based on the presence of a significant increase in cytotoxicity in one or more of the DNA repair-deficient cell lines compared to that observed in the parental DNA repair-proficient cell line. CellTiter Glo viability assay (Promega, Madison, WI) was used to measure cell viability in these cells after compound treatment. This assay includes the data from the Rad54/Ku70 mutant cell line.
# Tox21 Assay Protocol Summary:
# 300 DT40 mutant cells in 5 uL/well were dispensed into white, solid-bottom 1536-well plates using a Multidrop Combi (ThermoFisher Scientific, Waltham, MA) dispenser. After the assay plates were incubated at 37 C/5% CO2 for approximately 0.5 hour, 23 nL of compounds dissolved in DMSO, positive controls or DMSO only was transferred into the assay plate by a pintool work station (Kalypsys, San Diego, CA). The assay plates were incubated at 37 C/5% CO2 for 40 hours. After 5 uL per well of CellTiter-Glo reagent was added into each well of the assay plates, the plates were incubated for 30 min at room temperature and the luminescence intensity of the plates was measured using a ViewLux (PerkinElmer, Shelton, CT) plate reader.
# Potency means the concentration at half of the fitted maximal effect.
row,SMILES,Potency
1,CC(=O)OC[C@H]1O[C@@H](n2ncc(=O)[nH]c2=O)[C@H](OC(C)=O)[C@@H]1OC(C)=O,1.06 µM (active)
2,CC(COCCO)OCCO (stereo not given),inactive
3,OC(CN1CCC(Cc2ccc(F)cc2)CC1)c1ccc(Cl)cc1 (stereo not given),2.11 µM (active)
4,Cc1ccc(N=Nc2c(O)c(C(=O)O)cc3ccccc23)c(S(=O)(=O)O)c1,13.3 µM (active)
5,CCCCCCCC/C=C\CCCCCCCC(=O)OCC,inactive
6,COC(C)OC,inactive
7,O=[N+]([O-])c1cccc(S(=O)(=O)O)c1,inactive
8,COC(C)(C)CCO,inactive
9,CCCCO,inactive
10,COc1ccc(-c2nc3ccc(C4=NNC(=O)CC4C)cc3[nH]2)cc1 (stereo not given),18.8 µM (active)
11,CC1=CCCC(C)(C)C12CCC(C)O2 (stereo not given),13.7 µM (active)
12,COc1cc(Cl)ccc1Oc1ccc(Cl)cc1Cl,inactive
13,Nc1c(CC(=O)O)cccc1C(=O)c1ccc(Br)cc1,inactive
14,COc1cccc(N(C)C(=S)Oc2ccc3c(c2)CCCC3)n1,26.6 µM (active)
15,COc1cc(C(=O)OCCCN2CCCN(CCCOC(=O)c3cc(OC)c(OC)c(OC)c3)CC2)cc(OC)c1OC,8.41 µM (active)
16,NC(N)=NCCC[C@H](N)C(=O)O,inactive
17,COc1ccc(C(=O)Nc2nc3ccccc3c(NCc3ccccc3)c2C#N)cc1,15.4 µM (active)
18,CCN(CC)CCNc1ccc(CNC=O)c2sc3ccc(OC)cc3c(=O)c12,0.969 µM (active)
19,O=C(O)c1nc(Cl)c(Cl)c(Cl)c1Cl,61.1 µM (active)
20,Cc1cc(N)c2cc(NC(=O)Nc3ccc4nc(C)cc(N)c4c3)ccc2n1,16.8 µM (active)

row,SMILES,Potency
1,CCCCc1nc2cccnc2n1Cc1ccc(-c2ccccc2-c2nnn[nH]2)cc1,inactive
2,OCCNCc1ccccc1,inactive
3,O=C1[C@H]2CCCC[C@H]2C(=O)N1CCCCN1CCN(c2nsc3ccccc23)CC1,5.96 µM (active)
4,NCC(=O)O,inactive
5,N=c1ccn2c(n1)O[C@H]1[C@H](O)[C@@H](CO)O[C@H]12,266 nM (active) and 172 nM (active)
6,CCCNCC(O)COc1ccccc1C(=O)CCc1ccccc1 (stereo not given),11.9 µM (active)
7,CC[N+]1(CC)CCC(=C(c2ccccc2)c2ccccc2)C1C (stereo not given),13.3 µM (active)
8,C=C(C)C(=O)OCCO,inactive
9,C[N+]1(CC2COC(c3ccccc3)(C3CCCCC3)O2)CCCCC1 (stereo not given),5.31 µM (active)
10,CCCCC(CC)COC(=O)COc1ccc(Cl)cc1Cl (stereo not given),inactive
11,CCC(=O)O[C@]1(C(=O)CCl)[C@@H](C)C[C@H]2[C@@H]3CCC4=CC(=O)C=C[C@]4(C)[C@@]3(F)[C@@H](O)C[C@@]21C,29.8 µM (active)
12,COc1ccc(C)cc1[N+](=O)[O-],inactive
13,Nc1ccccc1S(=O)(=O)c1ccccc1,inactive
14,Nc1cccc([N+](=O)[O-])c1,inactive
15,CCC(C)c1cc(C(C)(C)C)c(O)c(C(C)(C)C)c1 (stereo not given),inactive
16,CCN(CC)CCOC(=O)C(c1ccccc1)C1CCCCC1 (stereo not given),23.7 µM (active)
17,CN1C[C@H]2c3ccccc3Oc3ccc(Cl)cc3[C@@H]2C1,29.8 µM (active)
18,CC(C)CC(=O)C1C(=O)c2ccccc2C1=O,inactive
19,C=C(C)C(=O)OCC,inactive
20,CNC(=O)CN(CCN(CCN(CC(=O)[O-])CC(=O)NC)CC(=O)[O-])CC(=O)[O-].O.[Gd+3],inactive
